Laboratory results from paper PMC5540273 (PLoS ONE, 2017).

system: T1, RSK2(Kin.Dom.2-C-terminal); settings: concentration: 1 μM, replicates: in singlicate; n = 1
T1 construct: gene RPS6KA3
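Further: KINOMEscan kinase panel screen.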

SMILES	%Inh
O=C(Nc1n[nH]c2nc(-c3ccco3)c(Br)cc12)C1CCN(Cc2ccccc2)C1.O=C(O)[C@H](O)[C@@H](O)C(=O)O (centres unmarked) [SB-742034]	0%
Cn1cnc2c(N)ncnc21 [SKF-97623]	0%
COc1ccc(Nc2nccc(-c3ccc(NC(=O)c4cc5cc(F)ccc5[nH]4)cc3)n2)cc1 [GSK1229496]	20%
CNC(=O)c1ccc(C)c(-n2c(C)cc(OCc3ccc(F)cc3F)c(Br)c2=O)c1	0%
Nc1nccc(-c2c(-c3ccc(F)cc3)ncn2C2CCN(Cc3ccccc3)CC2)n1 [SB-219980]	0%
Cc1ccc(NC(=O)Nc2ccccc2)cc1-c1ccc(C(=O)Nc2ccncc2)cc1 [GSK1398471]	1%
Fc1ccc(-c2nc[nH]c2-c2ccncc2)cc1 [SB-217360]	4%
CC(C)c1cc(-c2ccc3c(N)n[nH]c3c2)nc(N)n1 [GSK2250882]	0%
Fc1ccc(-c2nc3n(c2-c2ccncc2)CCS3)cc1 [GI98581]	7%
CCc1ccc(-c2ccc3c(c2)-c2n[nH]cc2S(=O)(=O)N3C)cc1	52%
COc1ccc(CSc2nnc(-c3ccc4c(c3)CCO4)o2)cc1	3%
CSc1ccc(-c2nc3n(c2-c2ccncc2)CCC3)cc1 [SKF-105561]	20%
COc1cccc(NC(=O)Nc2ccc(C)c(-c3ccc(C(=O)Nc4ccncc4)cc3)c2)c1 [GSK1398474]	0%
O=c1cc(N2CCOCC2)nc2n(Cc3cccc(Cl)c3Cl)c3ccccc3n12 [GSK2299009]	53%
COC(=O)c1cccc(NC(=O)NC2CCN(c3ccnc(Nc4ccc(F)cc4)n3)C2)c1 (centres unmarked) [GSK1379725]	0%
O=C(Nc1n[nH]c2nc(-c3cccs3)c(Br)cc12)C1CC1 [SB-735297]	0%
CC(=O)c1c(C)c2cnc(Nc3ccc(N4CCNCC4)cn3)nc2n(C2CCCC2)c1=O	0%
CN1c2ccc(-c3ccc(C(N)=O)cc3)cc2-c2[nH]ncc2S1(=O)=O	35%
CNc1cc(-c2ccc3c(N)n[nH]c3c2)nc(N)n1 [GSK2224810]	0%

SMILES	%Inh
Cn1cncc1C(=O)NC1CCN(c2ccnc(Nc3ccc(F)cc3)n2)C1 (centres unmarked) [GSK1379717]	0%
Cn1cncc1-c1cc2c(Nc3ccc(OCc4ccccc4)cc3)ncnc2cn1 [GW281179]	0%
COc1ccc(-c2coc3ccc(-c4nnc(C)o4)cc23)cc1	0%
Cc1ccc(NC(=O)Nc2ccc(Cl)cc2)cc1-c1ccc(C(=O)Nc2ccncc2)cc1 [GSK1398472]	6%
CC(=O)c1c(C)c2cnc(Nc3ccn(C)n3)nc2n(C2CCCC2)c1=O	0%
COc1ccc(Nc2nccc(N3CCC(NC(=O)c4cc5ccccc5s4)C3)n2)cc1 (centres unmarked) [GSK1379738]	4%
Cc1nccc(-c2c(-c3ccc(F)cc3)ncn2CCCN2CCOCC2)n1.Cl [SB-282975]	44%
CC[C@@H]1CO[C@H](C(=O)Nc2ccccc2)CN1c1cc(-c2ccc3c(N)n[nH]c3c2)nc(NC)n1 [GSK2376236]	2%
NS(=O)(=O)c1cccc(N/C=C2\C(=O)Nc3ccc(S(=O)(=O)Cc4c(Cl)cccc4Cl)cc32)c1 [GSK398099]	0%
Nc1cccc(-c2ccc3c(N)n[nH]c3c2)n1 [GSK2192730]	0%
CCCCc1nn2ncccc2c1-c1ccnc(NC2CC2)n1 [GW684374]	0%
CNc1nc(-c2ccc3c(N)n[nH]c3c2)cc(N2C[C@@H](C(=O)NC3CCCCC3)OC[C@H]2C)n1 [GSK2375584]	14%
COc1cccc(C2=C(Nc3cc(Cl)c(O)c(Cl)c3)C(=O)NC2=O)c1 [SB-390767]	37%
COc1ccc(CSc2nnc(-c3ccc4ncsc4c3)o2)cc1C(F)(F)F	0%
Cc1c(Cn2c(C)c(C)n3c(=O)cc(N4CCOCC4)nc23)cccc1C(F)(F)F [GSK2328680]	2%
CNc1nc(-c2ccc3c(N)n[nH]c3c2)cc(N2C[C@@H](C(=O)Nc3ccccc3)CC[C@H]2C)n1 [GSK2298859]	0%
Cc1ccccc1-c1cc(-c2c[nH]nc2-c2ccccn2)ccn1 [GW680061]	15%
COc1ccc(Nc2nccc(NCCNC(=O)Nc3cc(C)ccc3C)n2)cc1 [GSK1379899]	9%

system: T2, RSK3(Kin.Dom.1-N-terminal); settings: concentration: 1 μM, replicates: in singlicate; n = 1
T2 construct: gene RPS6KA2

SMILES	%Inh
O=C(Nc1n[nH]c2nc(-c3ccco3)c(Br)cc12)C1CCN(Cc2ccccc2)C1.O=C(O)[C@H](O)[C@@H](O)C(=O)O (centres unmarked) [SB-742034]	6%
Cn1cnc2c(N)ncnc21 [SKF-97623]	0%
COc1ccc(Nc2nccc(-c3ccc(NC(=O)c4cc5cc(F)ccc5[nH]4)cc3)n2)cc1 [GSK1229496]	0%
CNC(=O)c1ccc(C)c(-n2c(C)cc(OCc3ccc(F)cc3F)c(Br)c2=O)c1	10%
Nc1nccc(-c2c(-c3ccc(F)cc3)ncn2C2CCN(Cc3ccccc3)CC2)n1 [SB-219980]	4%
Cc1ccc(NC(=O)Nc2ccccc2)cc1-c1ccc(C(=O)Nc2ccncc2)cc1 [GSK1398471]	3%
Fc1ccc(-c2nc[nH]c2-c2ccncc2)cc1 [SB-217360]	0%
CC(C)c1cc(-c2ccc3c(N)n[nH]c3c2)nc(N)n1 [GSK2250882]	0%
Fc1ccc(-c2nc3n(c2-c2ccncc2)CCS3)cc1 [GI98581]	18%
CCc1ccc(-c2ccc3c(c2)-c2n[nH]cc2S(=O)(=O)N3C)cc1	5%
COc1ccc(CSc2nnc(-c3ccc4c(c3)CCO4)o2)cc1	0%
CSc1ccc(-c2nc3n(c2-c2ccncc2)CCC3)cc1 [SKF-105561]	0%
COc1cccc(NC(=O)Nc2ccc(C)c(-c3ccc(C(=O)Nc4ccncc4)cc3)c2)c1 [GSK1398474]	7%
O=c1cc(N2CCOCC2)nc2n(Cc3cccc(Cl)c3Cl)c3ccccc3n12 [GSK2299009]	4%
COC(=O)c1cccc(NC(=O)NC2CCN(c3ccnc(Nc4ccc(F)cc4)n3)C2)c1 (centres unmarked) [GSK1379725]	3%
O=C(Nc1n[nH]c2nc(-c3cccs3)c(Br)cc12)C1CC1 [SB-735297]	0%
CC(=O)c1c(C)c2cnc(Nc3ccc(N4CCNCC4)cn3)nc2n(C2CCCC2)c1=O	0%
CN1c2ccc(-c3ccc(C(N)=O)cc3)cc2-c2[nH]ncc2S1(=O)=O	0%
CNc1cc(-c2ccc3c(N)n[nH]c3c2)nc(N)n1 [GSK2224810]	1%

SMILES	%Inh
Cn1cncc1C(=O)NC1CCN(c2ccnc(Nc3ccc(F)cc3)n2)C1 (centres unmarked) [GSK1379717]	0%
Cn1cncc1-c1cc2c(Nc3ccc(OCc4ccccc4)cc3)ncnc2cn1 [GW281179]	3%
COc1ccc(-c2coc3ccc(-c4nnc(C)o4)cc23)cc1	0%
Cc1ccc(NC(=O)Nc2ccc(Cl)cc2)cc1-c1ccc(C(=O)Nc2ccncc2)cc1 [GSK1398472]	15%
CC(=O)c1c(C)c2cnc(Nc3ccn(C)n3)nc2n(C2CCCC2)c1=O	0%
COc1ccc(Nc2nccc(N3CCC(NC(=O)c4cc5ccccc5s4)C3)n2)cc1 (centres unmarked) [GSK1379738]	1%
Cc1nccc(-c2c(-c3ccc(F)cc3)ncn2CCCN2CCOCC2)n1.Cl [SB-282975]	9%
CC[C@@H]1CO[C@H](C(=O)Nc2ccccc2)CN1c1cc(-c2ccc3c(N)n[nH]c3c2)nc(NC)n1 [GSK2376236]	26%
NS(=O)(=O)c1cccc(N/C=C2\C(=O)Nc3ccc(S(=O)(=O)Cc4c(Cl)cccc4Cl)cc32)c1 [GSK398099]	10%
Nc1cccc(-c2ccc3c(N)n[nH]c3c2)n1 [GSK2192730]	6%
CCCCc1nn2ncccc2c1-c1ccnc(NC2CC2)n1 [GW684374]	0%
CNc1nc(-c2ccc3c(N)n[nH]c3c2)cc(N2C[C@@H](C(=O)NC3CCCCC3)OC[C@H]2C)n1 [GSK2375584]	9%
COc1cccc(C2=C(Nc3cc(Cl)c(O)c(Cl)c3)C(=O)NC2=O)c1 [SB-390767]	0%
COc1ccc(CSc2nnc(-c3ccc4ncsc4c3)o2)cc1C(F)(F)F	0%
Cc1c(Cn2c(C)c(C)n3c(=O)cc(N4CCOCC4)nc23)cccc1C(F)(F)F [GSK2328680]	7%
CNc1nc(-c2ccc3c(N)n[nH]c3c2)cc(N2C[C@@H](C(=O)Nc3ccccc3)CC[C@H]2C)n1 [GSK2298859]	7%
Cc1ccccc1-c1cc(-c2c[nH]nc2-c2ccccn2)ccn1 [GW680061]	2%
COc1ccc(Nc2nccc(NCCNC(=O)Nc3cc(C)ccc3C)n2)cc1 [GSK1379899]	0%
